Records with an inconclusive call do not appear. Where a call stands in place of a potency, no number is given. Activity calls are given as the source filed them. The call rests on the fitted dose curve; in most records, active means well fitted curve in the direction sought with a large enough effect; inconclusive means small, poorly fitted or top-dose-only effect, or another doubt; inactive means no such curve, though single readings can be large; an effect the other way counts as inactive or inconclusive.
Tests used:
[1] = target: Alpha-galactosidase A (Homo sapiens) (UniProt P06280); experiment: Counterscreen for Glucocerebrosidase Inhibitors: qHTS Assay for Human alpha-Galactosidase at pH 4.5 (AID 992)
Chain of Alpha-galactosidase A (Homo sapiens) (P06280 whole entry, looked up): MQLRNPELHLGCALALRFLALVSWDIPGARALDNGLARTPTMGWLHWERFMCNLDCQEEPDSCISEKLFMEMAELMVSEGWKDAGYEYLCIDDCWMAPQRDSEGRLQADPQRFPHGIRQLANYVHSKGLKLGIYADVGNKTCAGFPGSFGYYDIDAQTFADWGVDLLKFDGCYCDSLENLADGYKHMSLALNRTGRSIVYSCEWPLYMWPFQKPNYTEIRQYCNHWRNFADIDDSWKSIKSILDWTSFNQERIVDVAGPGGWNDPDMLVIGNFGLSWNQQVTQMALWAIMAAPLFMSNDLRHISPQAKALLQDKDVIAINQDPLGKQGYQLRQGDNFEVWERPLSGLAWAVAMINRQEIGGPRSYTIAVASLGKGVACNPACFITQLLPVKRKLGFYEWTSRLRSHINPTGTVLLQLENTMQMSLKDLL
In short: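 Citrate buffer pH 4.5, Tween-20 0.005%. Enzyme 2 nM, substrate 80 uM, 20 min RT. Stop pH 10. Fluorescence Ex 365/Em 440. AC50 by Hill fit.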

[2] = Cell Viability - LYMP2-007 (AID 979);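 further: cells exposed to compound for 24 h before reading; nearly all actives have a fitted effect of over 60% in size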
In short: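 Cells are seeded at 2500 per well and rested 5 hr. Compounds are then added over a concentration series for 24 hr at 37 C. CellTiter-Glo is added for 30 min at room temperature before luminescence reading.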

[3] = Cell Viability - LYMP2-008 (AID 980);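 further: cells exposed to compound for 24 h at 37 °C; nearly all actives have a fitted effect of over 60% in size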
In short: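 Cells seeded at 2500/well and rested 5 hr at 37 C; compounds added over a concentration range and incubated 24 hr at 37 C; CellTiter-Glo added, 30 min at room temperature; luminescence read and AC50 fitted with Hill model.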

[4] = Cell Viability - LYMP2-010 (AID 981);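 further: cells exposed to compound for 24 hours at 37 °C; nearly all actives have a fitted effect of over 55% in size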; further: potency means the concentration at half of the fitted maximal effect
In short: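 Steps: seed 2500 LYMP2-010 cells per well; incubate 5 hr at 37 C; add compound; incubate 24 hr at 37 C; add CellTiter-Glo, wait 30 min at room temperature; read luminescence. Concentration-response fitted to Hill equation for AC50.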

[5] = Cell Viability - LYMP2-012 (AID 982);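 further: cellular ATP by luciferase luminescence where a drop means cytotoxicity; cells exposed to compound for one day before reading; nearly all actives have a fitted effect of over 55% in size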
[6] = Cell Viability - LYMP2-014 (AID 983);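 further: series mostly up to about 92 µM; cells exposed to compound for 24 h at 37 °C; nearly all actives have a fitted effect of over 50% in size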
In short: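 Cells are plated at 2500/well and left 5 hr at 37 C. Compounds are added across a concentration range and incubated 24 hr at 37 C in complete medium. CellTiter-Glo is added, and luminescence is read after 30 min at room temperature.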

[7] = Cell Viability - LYMP2-020 (AID 986);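 further: series mostly up to about 92 µM; cells exposed to compound for 24 h at 37 °C; nearly all actives have a fitted effect of over 55% in size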
In short: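 Seed 2500 cells per well and incubate 5 hr at 37 C. Add compounds at a concentration series and incubate 24 hr at 37 C. Add CellTiter-Glo, wait 30 min at RT, read luminescence, and fit a Hill curve for AC50.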

[8] = Cell Viability - LYMP2-022 (AID 987); further: nearly all actives have a fitted effect of over 55% in size; further: potency means the concentration at half of the fitted maximal effect
In short: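 Cells were seeded at 2500 per well, rested 5 hr at 37 C, and treated with titrated compounds for 24 hr at 37 C. Cellular ATP was then quantified by luciferase luminescence, and AC50 values were derived from Hill-modelled concentration-response curves.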

[9] = Cell Viability - LYMP2-024 (AID 988); further: nearly all actives have a fitted effect of over 60% in size
In short: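 qHTS cytotoxicity, human lymphoblastoid line, complete medium; 24 h cpd treatment, 37 C; CellTiter-Glo ATP luminescence readout; tetraoctylammonium bromide positive control; AC50 via Hill fit.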

[10] = Cell Viability - LYMP2-026 (AID 989);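 further: cells exposed to compound for 24 h at 37 °C; nearly all actives have a fitted effect of over 50% in size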
In short: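 Cells are seeded at 2500 per well and held 5 hr at 37 C. Compounds are added in concentration series for 24 hr, then CellTiter-Glo reagent is applied and luminescence read.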

Row | SMILES | outcome [1] | outcome [2] | outcome [3] | Potency [4] | outcome [5] | outcome [6] | outcome [7] | Potency [8] | outcome [9] | outcome [10]
1 | O=C(CCCN1CCC2(CC1)C(=O)NCN2c1ccccc1)c1ccc(F)cc1 | inactive | – | – | – | – | – | – | – | – | –
2 | O=P1(N(CCCl)CCCl)NCCCO1 (stereo not given) | inactive | inactive | inactive | inactive | inactive | inactive | inactive | inactive | inactive | inactive
3 | CC(C)c1cccc(C(C)C)c1O | inactive | inactive | inactive | inactive | inactive | inactive | inactive | inactive | inactive | inactive
4 | CCCCC/C=C\C/C=C\C/C=C\C/C=C\CCCC(=O)NCC(=O)O | inactive | – | – | – | – | – | – | – | – | –
5 | CCC(C)(C)c1ccc(O)cc1 | – | inactive | inactive | inactive | inactive | inactive | inactive | inactive | inactive | inactive
6 | COc1cc(OC)c(OC)cc1C=O | – | inactive | inactive | inactive | inactive | inactive | inactive | inactive | inactive | inactive
7 | C[C@]12CCC(=O)C=C1CC[C@@H]1[C@@H]2CC[C@]2(C)C(=O)CC[C@@H]12 | inactive | inactive | inactive | inactive | inactive | inactive | inactive | inactive | inactive | inactive
8 | COC(=O)C(c1ccccc1)C1CCCCN1 (stereo not given) | – | inactive | inactive | inactive | inactive | inactive | inactive | – | – | inactive
9 | O=c1[nH]oc2c1CCNC2 | inactive | – | – | – | – | – | – | – | – | –
10 | CCOC(=O)CC(SP(=S)(OC)OC)C(=O)OCC (stereo not given) | – | inactive | inactive | inactive | inactive | inactive | inactive | inactive | inactive | inactive
11 | C[C@]12CCC(=O)C=C1CC[C@@H]1[C@@H]2CC[C@@]2(C)[C@H]1CC[C@]2(C)O | – | inactive | inactive | inactive | – | inactive | inactive | inactive | inactive | inactive
12 | Oc1ccc(Cl)cc1 | – | inactive | inactive | inactive | inactive | inactive | inactive | inactive | inactive | inactive
13 | Nc1ccccc1C(=O)O | – | inactive | inactive | inactive | inactive | inactive | inactive | inactive | inactive | inactive
14 | CN1C[C@H](C(=O)N[C@]2(C)O[C@@]3(O)[C@@H]4CCCN4C(=O)[C@H](Cc4ccccc4)N3C2=O)C=C2c3cccc4[nH]cc(c34)C[C@H]21 | – | inactive | inactive | – | – | inactive | inactive | – | – | inactive
15 | Nc1ccccc1 | – | inactive | inactive | inactive | inactive | inactive | inactive | inactive | inactive | inactive
16 | COP(=S)(OC)Oc1ccc(SC)c(C)c1 | – | inactive | inactive | inactive | inactive | inactive | inactive | inactive | inactive | inactive
17 | Clc1ccc(C(c2ccc(Cl)cc2)C(Cl)(Cl)Cl)cc1 | – | inactive | inactive | inactive | inactive | inactive | inactive | inactive | inactive | inactive
18 | CC(C)NC(C)C | – | inactive | inactive | inactive | inactive | inactive | inactive | inactive | inactive | inactive
19 | O=C(O)CCCc1ccc(N(CCCl)CCCl)cc1 | inactive | – | – | 31.6 µM (active) | – | – | – | 39.8 µM (active) | – | –
20 | CCCC(C)(COC(N)=O)COC(N)=O | – | inactive | inactive | inactive | inactive | inactive | inactive | inactive | inactive | inactive
21 | C[C@]1(O)CC[C@H]2[C@@H]3CCC4=CC(=O)CC[C@]4(C)[C@@]3(F)[C@@H](O)C[C@@]21C | – | inactive | inactive | inactive | inactive | inactive | inactive | inactive | inactive | inactive
22 | NCCc1ccc(O)cc1 | inactive | inactive | inactive | inactive | inactive | inactive | inactive | inactive | inactive | inactive

Source: PubChem BioAssay (NCATS)
